# Columns and labels:
# Test in all cases: SPOT peptide array binding signal intensity (averaged, normalized) (arbitrary units (background-subtracted, floor 0; scale differs between SH3 domains)); higher = stronger binding of the SH3 domain to the peptide
# AgAbp1 = target: AgAbp1
# Procedure, shortened: (§1)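 To measure binding, SH3 domains from four yeast species were fused to GST, expressed in E. coli BL21(DE3) and purified on glutathione Sepharose. Each domain was incubated at 10 μg/ml overnight at 4°C on cellulose membranes with synthetic 15-mer peptides whose cysteines were replaced by serines. Anti-GST antibody, an HRP anti-mouse secondary and luminol were used for detection, and images were quantified with Genespotter. Reported binding signal is normalized, background-subtracted spot intensity averaged over replicates, in arbitrary units that differ between domains.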
# AgBbc1 = target: AgBbc1
# Procedure, shortened: as §1
# AgBem1-D1 = target: AgBem1-D1
# Procedure, shortened: as §1
# AgBzz1-D1 = target: AgBzz1-D1
# Procedure, shortened: as §1
# AgBzz1-D2 = target: AgBzz1-D2
# Procedure, shortened: as §1
# AgCyk3 = target: AgCyk3
# Procedure, shortened: as §1
# AgFus1 = target: AgFus1
# Procedure, shortened: as §1
# AgHof1 = target: AgHof1
# Procedure, shortened: as §1
# AgHse1 = target: AgHse1
# Procedure, shortened: as §1
# AgLsb1 = target: AgLsb1
# Procedure, shortened: as §1
# AgLsb4 = target: AgLsb4
# Procedure, shortened: as §1
# AgMyo5 = target: AgMyo5
# Procedure, shortened: as §1
# AgNbp2 = target: AgNbp2
# Procedure, shortened: as §1
# AgRvs167 = target: AgRvs167
# Procedure, shortened: as §1
# AgSho1 = target: AgSho1
# Procedure, shortened: as §1
# AgSla1-D1-D2 = target: AgSla1-D1-D2
# Procedure, shortened: as §1
# AgSla1-D3 = target: AgSla1-D3
# Procedure, shortened: as §1
# CaAbp1-D1 = target: CaAbp1-D1
# Procedure, shortened: as §1
# CaAbp1-D2 = target: CaAbp1-D2
# Procedure, shortened: as §1
# CaBbc1 = target: CaBbc1
# Procedure, shortened: as §1
# CaBem1-D1 = target: CaBem1-D1
# Procedure, shortened: as §1
# CaBzz1-D1 = target: CaBzz1-D1
# Procedure, shortened: as §1
# CaBzz1-D2 = target: CaBzz1-D2
# Procedure, shortened: as §1
# CaCyk3 = target: CaCyk3
# Procedure, shortened: as §1
# CaFus1 = target: CaFus1
# Procedure, shortened: as §1
# CaHof1 = target: CaHof1
# Procedure, shortened: as §1
# CaHse1 = target: CaHse1
# Procedure, shortened: as §1
# CaLsb1 = target: CaLsb1
# Procedure, shortened: as §1
# CaLsb4 = target: CaLsb4
# Procedure, shortened: as §1
# CaMyo5 = target: CaMyo5
# Procedure, shortened: as §1
# CaNbp2 = target: CaNbp2
# Procedure, shortened: as §1
# CaRvs167 = target: CaRvs167
# Procedure, shortened: as §1
# CaRvs167-3 = target: CaRvs167-3
# Procedure, shortened: as §1
# CaSho1 = target: CaSho1
# Procedure, shortened: as §1
# CaSla1-D1-D2 = target: CaSla1-D1-D2
# Procedure, shortened: as §1
# CaSla1-D3 = target: CaSla1-D3
# Procedure, shortened: as §1
# ScAbp1 = target: ScAbp1
# Procedure, shortened: as §1
# ScBbc1 = target: ScBbc1
# Procedure, shortened: as §1
# ScBem1-D1 = target: ScBem1-D1
# Procedure, shortened: as §1
# ScBzz1-D1 = target: ScBzz1-D1
# Procedure, shortened: as §1
# ScBzz1-D2 = target: ScBzz1-D2
# Procedure, shortened: as §1
# ScCyk3 = target: ScCyk3
# Procedure, shortened: as §1
# ScFus1 = target: ScFus1
# Procedure, shortened: as §1
# ScHof1 = target: ScHof1
# Procedure, shortened: as §1
# ScHse1 = target: ScHse1
# Procedure, shortened: as §1
# ScLsb1 = target: ScLsb1
# Procedure, shortened: as §1
# ScLsb2 = target: ScLsb2
# Procedure, shortened: as §1
# ScLsb3 = target: ScLsb3
# Procedure, shortened: as §1
# ScLsb4 = target: ScLsb4
# Procedure, shortened: as §1
# ScMyo3 = target: ScMyo3
# Procedure, shortened: as §1
# ScMyo5 = target: ScMyo5
# Procedure, shortened: as §1
# ScNbp2 = target: ScNbp2
# Procedure, shortened: as §1
# ScPex13 = target: ScPex13
# Procedure, shortened: as §1
# ScRvs167 = target: ScRvs167
# Procedure, shortened: as §1
# ScSho1 = target: ScSho1
# Procedure, shortened: as §1
# ScSla1-D1-D2 = target: ScSla1-D1-D2
# Procedure, shortened: as §1
# ScSla1-D3 = target: ScSla1-D3
# Procedure, shortened: as §1
# SpAbp1-D1 = target: SpAbp1-D1
# Procedure, shortened: as §1
# SpBbc1 = target: SpBbc1
# Procedure, shortened: as §1
# SpBzz1-D1 = target: SpBzz1-D1
# Procedure, shortened: as §1
# SpBzz1-D2 = target: SpBzz1-D2
# Procedure, shortened: as §1
# SpCyk3 = target: SpCyk3
# Procedure, shortened: as §1
# SpHof1 = target: SpHof1
# Procedure, shortened: as §1
# SpHof1-2 = target: SpHof1-2
# Procedure, shortened: as §1
# SpHof1-3 = target: SpHof1-3
# Procedure, shortened: as §1
# SpHse1 = target: SpHse1
# Procedure, shortened: as §1
# SpLsb1 = target: SpLsb1
# Procedure, shortened: as §1
# SpLsb4 = target: SpLsb4
# Procedure, shortened: as §1
# SpMyo1 = target: SpMyo1
# Procedure, shortened: as §1
# SpNbp2 = target: SpNbp2
# Procedure, shortened: as §1
# SpPex13 = target: SpPex13
# Procedure, shortened: as §1
# SpRvs167 = target: SpRvs167
# Procedure, shortened: as §1
# SpSla1-D1-D2 = target: SpSla1-D1-D2
# Procedure, shortened: as §1
# SpSla1-D3 = target: SpSla1-D3
# Procedure, shortened: as §1
binder,measurement,setting,value
NVLRKILEIPLHSFS,SPOT peptide array binding signal intensity,AgAbp1,4
same,SPOT peptide array binding signal intensity,AgBbc1,≤ 0
same,SPOT peptide array binding signal intensity,AgBem1-D1,≤ 0
same,SPOT peptide array binding signal intensity,AgBzz1-D1,5.5
same,SPOT peptide array binding signal intensity,AgBzz1-D2,24.5
same,SPOT peptide array binding signal intensity,AgCyk3,≤ 0
same,SPOT peptide array binding signal intensity,AgFus1,29.5
same,SPOT peptide array binding signal intensity,AgHof1,≤ 0
same,SPOT peptide array binding signal intensity,AgHse1,2570
same,SPOT peptide array binding signal intensity,AgLsb1,2
same,SPOT peptide array binding signal intensity,AgLsb4,16
same,SPOT peptide array binding signal intensity,AgMyo5,≤ 0
same,SPOT peptide array binding signal intensity,AgNbp2,≤ 0
same,SPOT peptide array binding signal intensity,AgRvs167,1
same,SPOT peptide array binding signal intensity,AgSho1,≤ 0
same,SPOT peptide array binding signal intensity,AgSla1-D1-D2,≤ 0
same,SPOT peptide array binding signal intensity,AgSla1-D3,2
same,SPOT peptide array binding signal intensity,CaAbp1-D1,≤ 0
same,SPOT peptide array binding signal intensity,CaAbp1-D2,≤ 0
same,SPOT peptide array binding signal intensity,CaBbc1,≤ 0
same,SPOT peptide array binding signal intensity,CaBem1-D1,≤ 0
same,SPOT peptide array binding signal intensity,CaBzz1-D1,≤ 0
same,SPOT peptide array binding signal intensity,CaBzz1-D2,≤ 0
same,SPOT peptide array binding signal intensity,CaCyk3,≤ 0
same,SPOT peptide array binding signal intensity,CaFus1,1150
same,SPOT peptide array binding signal intensity,CaHof1,≤ 0
same,SPOT peptide array binding signal intensity,CaHse1,7
same,SPOT peptide array binding signal intensity,CaLsb1,6
same,SPOT peptide array binding signal intensity,CaLsb4,≤ 0
same,SPOT peptide array binding signal intensity,CaMyo5,≤ 0
same,SPOT peptide array binding signal intensity,CaNbp2,94.5
same,SPOT peptide array binding signal intensity,CaRvs167,≤ 0
same,SPOT peptide array binding signal intensity,CaRvs167-3,7.25
same,SPOT peptide array binding signal intensity,CaSho1,75
same,SPOT peptide array binding signal intensity,CaSla1-D1-D2,≤ 0
same,SPOT peptide array binding signal intensity,CaSla1-D3,≤ 0
same,SPOT peptide array binding signal intensity,ScAbp1,2
same,SPOT peptide array binding signal intensity,ScBbc1,≤ 0
same,SPOT peptide array binding signal intensity,ScBem1-D1,≤ 0
same,SPOT peptide array binding signal intensity,ScBzz1-D1,12
same,SPOT peptide array binding signal intensity,ScBzz1-D2,26
same,SPOT peptide array binding signal intensity,ScCyk3,31
same,SPOT peptide array binding signal intensity,ScFus1,123
same,SPOT peptide array binding signal intensity,ScHof1,≤ 0
same,SPOT peptide array binding signal intensity,ScHse1,1780
same,SPOT peptide array binding signal intensity,ScLsb1,59.8
same,SPOT peptide array binding signal intensity,ScLsb2,≤ 0
same,SPOT peptide array binding signal intensity,ScLsb3,≤ 0
same,SPOT peptide array binding signal intensity,ScLsb4,≤ 0
same,SPOT peptide array binding signal intensity,ScMyo3,0.75
same,SPOT peptide array binding signal intensity,ScMyo5,≤ 0
same,SPOT peptide array binding signal intensity,ScNbp2,9.5
same,SPOT peptide array binding signal intensity,ScPex13,≤ 0
same,SPOT peptide array binding signal intensity,ScRvs167,0.833
same,SPOT peptide array binding signal intensity,ScSho1,120
same,SPOT peptide array binding signal intensity,ScSla1-D1-D2,≤ 0
same,SPOT peptide array binding signal intensity,ScSla1-D3,≤ 0
same,SPOT peptide array binding signal intensity,SpAbp1-D1,≤ 0
same,SPOT peptide array binding signal intensity,SpBbc1,38
same,SPOT peptide array binding signal intensity,SpBzz1-D1,≤ 0
LTRRFPFLFPFDTRM,SPOT peptide array binding signal intensity,AgAbp1,4
same,SPOT peptide array binding signal intensity,AgBbc1,≤ 0
same,SPOT peptide array binding signal intensity,AgBem1-D1,47
same,SPOT peptide array binding signal intensity,AgBzz1-D1,13
same,SPOT peptide array binding signal intensity,AgBzz1-D2,27
same,SPOT peptide array binding signal intensity,AgCyk3,1
same,SPOT peptide array binding signal intensity,AgFus1,198
same,SPOT peptide array binding signal intensity,AgHof1,43.5
same,SPOT peptide array binding signal intensity,AgHse1,1430
same,SPOT peptide array binding signal intensity,AgLsb1,1.75
same,SPOT peptide array binding signal intensity,AgLsb4,18
same,SPOT peptide array binding signal intensity,AgMyo5,1.5
same,SPOT peptide array binding signal intensity,AgNbp2,36
same,SPOT peptide array binding signal intensity,AgRvs167,3.33
same,SPOT peptide array binding signal intensity,AgSho1,21
same,SPOT peptide array binding signal intensity,AgSla1-D1-D2,25.5
same,SPOT peptide array binding signal intensity,AgSla1-D3,4
same,SPOT peptide array binding signal intensity,CaAbp1-D1,573
same,SPOT peptide array binding signal intensity,CaAbp1-D2,155
same,SPOT peptide array binding signal intensity,CaBbc1,3.25
same,SPOT peptide array binding signal intensity,CaBem1-D1,7
same,SPOT peptide array binding signal intensity,CaBzz1-D1,40
same,SPOT peptide array binding signal intensity,CaBzz1-D2,12.5
same,SPOT peptide array binding signal intensity,CaCyk3,8
same,SPOT peptide array binding signal intensity,CaFus1,1040
same,SPOT peptide array binding signal intensity,CaHof1,0.5
same,SPOT peptide array binding signal intensity,CaHse1,83.5
same,SPOT peptide array binding signal intensity,CaLsb1,≤ 0
same,SPOT peptide array binding signal intensity,CaLsb4,9.5
same,SPOT peptide array binding signal intensity,CaMyo5,13.8
same,SPOT peptide array binding signal intensity,CaNbp2,249
same,SPOT peptide array binding signal intensity,CaRvs167,10.2
same,SPOT peptide array binding signal intensity,CaRvs167-3,43.2
same,SPOT peptide array binding signal intensity,CaSho1,892
same,SPOT peptide array binding signal intensity,CaSla1-D1-D2,30.5
same,SPOT peptide array binding signal intensity,CaSla1-D3,20
same,SPOT peptide array binding signal intensity,ScAbp1,39
same,SPOT peptide array binding signal intensity,ScBbc1,0.5
same,SPOT peptide array binding signal intensity,ScBem1-D1,14
same,SPOT peptide array binding signal intensity,ScBzz1-D1,10
same,SPOT peptide array binding signal intensity,ScBzz1-D2,10
same,SPOT peptide array binding signal intensity,ScCyk3,374
same,SPOT peptide array binding signal intensity,ScFus1,289
same,SPOT peptide array binding signal intensity,ScHof1,0.5
same,SPOT peptide array binding signal intensity,ScHse1,1600
same,SPOT peptide array binding signal intensity,ScLsb1,≤ 0
same,SPOT peptide array binding signal intensity,ScLsb2,≤ 0
same,SPOT peptide array binding signal intensity,ScLsb3,27.5
same,SPOT peptide array binding signal intensity,ScLsb4,≤ 0
same,SPOT peptide array binding signal intensity,ScMyo3,2.5
same,SPOT peptide array binding signal intensity,ScMyo5,1.5
same,SPOT peptide array binding signal intensity,ScNbp2,128
same,SPOT peptide array binding signal intensity,ScPex13,≤ 0
same,SPOT peptide array binding signal intensity,ScRvs167,14.3
same,SPOT peptide array binding signal intensity,ScSho1,335
same,SPOT peptide array binding signal intensity,ScSla1-D1-D2,7
same,SPOT peptide array binding signal intensity,ScSla1-D3,7.5
same,SPOT peptide array binding signal intensity,SpAbp1-D1,195
same,SPOT peptide array binding signal intensity,SpBbc1,≤ 0
same,SPOT peptide array binding signal intensity,SpBzz1-D1,53.5
same,SPOT peptide array binding signal intensity,SpBzz1-D2,≤ 0
same,SPOT peptide array binding signal intensity,SpCyk3,11.5
same,SPOT peptide array binding signal intensity,SpHof1,72.5
same,SPOT peptide array binding signal intensity,SpHof1-2,11.5
same,SPOT peptide array binding signal intensity,SpHof1-3,1320
same,SPOT peptide array binding signal intensity,SpHse1,1740
same,SPOT peptide array binding signal intensity,SpLsb1,≤ 0
same,SPOT peptide array binding signal intensity,SpLsb4,≤ 0
same,SPOT peptide array binding signal intensity,SpMyo1,7
same,SPOT peptide array binding signal intensity,SpNbp2,69
same,SPOT peptide array binding signal intensity,SpPex13,14
same,SPOT peptide array binding signal intensity,SpRvs167,2.17
same,SPOT peptide array binding signal intensity,SpSla1-D1-D2,2.5
same,SPOT peptide array binding signal intensity,SpSla1-D3,5

# From the supplement of paper PMC4466140
